# Measured values published in the supplement of paper PMC12636033.
# ± gives the standard deviation of the averaged measurements. In all, about 33,000 sequences were measured (“E-score (rank enrichment, -0.5 to 0.5)”: median about -0.0028, highest 2% from about 0.23 on). This excerpt belongs to a sample that is enriched for the highest values.
# Tested on: 2Sb-muMax20 (muMax20 with two 1,3-bis(methyl)benzene Cys staples, A13C/A17C and Q88C/A92C, C-terminal Lys)
# Assay: PBM 8-mer E-score (E-score (rank enrichment, -0.5 to 0.5)); higher = stronger preferential binding
# Experimental: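 Protein binding microarray (universal PBM chip covering all 10-mers in fixed probe flanks) with chemically synthesized human Max(13-93) bHLH-LZ analogs (not full-length Max) bearing noncanonical residues (hArg, Tha, Aib, Nle at 65) and aromatic Cys staples. Read-out per 8-mer (and its reverse complement): E-score (rank-based enrichment, -0.5 to 0.5) and Z-score of median probe intensity.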
row,Sequence,PBM 8-mer E-score
1,CAGAGGCG,-0.0537 ± 0.004
2,GGGGATAA,0.234 ± 0.063
3,GCACACGA,-0.00209 ± 0.0015
4,ACTTCTTA,0.125 ± 0.057
5,AATACCCA,0.272 ± 0.021
6,CCAGACGC,-0.135 ± 0.041
7,ATTACAGG,0.286 ± 0.0044
8,AAGCAATC,0.256 ± 0.026
9,GAATAGAC,0.00351 ± 0.056
10,AATACAAC,0.218 ± 0.053
11,GGCCCCAA,0.134 ± 0.045
12,ACGGACTG,-0.167 ± 0.011
13,ACCACCCG,-0.0962 ± 0.022
14,CTTAGTAC,0.0932 ± 0.025
15,AAACAAAA,0.133 ± 0.04
16,GACTCAGA,-0.115 ± 0.064
17,AGGTCAGG,-0.187 ± 0.011
18,CCCACTTC,0.184 ± 0.051
19,CCACCCCC,-0.0738 ± 0.041
20,CGCTATTA,-0.0606 ± 0.018
21,GGGAATAC,0.0722 ± 0.022
22,TCCCCAAA,0.372 ± 0.029
23,ACGTATGA,0.127 ± 0.02
24,GACAGGAC,-0.0924 ± 0.0031
25,CAATAGAC,0.109 ± 0.022

row,Sequence,PBM 8-mer E-score
1,GGCCACGA,-0.0901 ± 0.0031
2,AGCCTAGA,-0.0899 ± 0.028
3,ACTATAGT,0.299 ± 0.039
4,AGGGATTA,-0.0189 ± 0.016
5,GACTTCAA,0.15 ± 0.0026
6,ATGCAATA,0.269 ± 0.021
7,AATAATCA,0.0347 ± 0.023
8,CACACCTC,0.11 ± 0.0036
9,GCGAAGCC,-0.143 ± 0.0091
10,AATATGAA,0.271 ± 0.004
11,AATAAAAG,0.241 ± 0.065
12,CTACAACA,0.0685 ± 0.041
13,CTGAACTA,-0.149 ± 0.065
14,ATAATTAC,0.276 ± 0.0099
15,AGCGCAAC,-0.0193 ± 0.035
16,TGGTACAA,0.265 ± 0.021
17,AATTAGTC,0.0882 ± 0.024
18,ATTGATGA,0.0883 ± 0.037
19,CACATTGG,-0.033 ± 0.038
20,AGGGGGAG,-0.0302 ± 0.048
21,CTCCTTGC,-0.0809 ± 0.064
22,GGCCGGCC,-0.285 ± 0.0086
23,CTTAATGA,0.0296 ± 0.046
24,ATTAGTTG,0.205 ± 0.022
25,CACGTGAC,0.386 ± 0.011

row,Sequence,PBM 8-mer E-score
1,CAATGCTA,0.00426 ± 0.07
2,GTCCGACA,-0.0883 ± 0.025
3,ATTAATGC,0.147 ± 0.069
4,ATGAACGG,-0.111 ± 0.0086
5,AAGCCCCG,0.0771 ± 0.022
6,AGAAATTA,0.0685 ± 0.035
7,CACGCGTA,0.199 ± 0.021
8,CATCCCGG,-0.179 ± 0.11
9,ACCGTAGC,-0.0428 ± 0.011
10,ATGTAGTA,0.268 ± 0.012
11,CTTAATTC,0.173 ± 0.039
12,AAAAATTA,0.0513 ± 0.022
13,CTGCATTC,0.0548 ± 0.014
14,AAAAGGCA,0.0454 ± 0.064
15,ACACGAGG,0.0366 ± 0.063
16,ATAAGTTA,0.241 ± 0.01
17,CATGTTGC,0.0698 ± 0.024
18,GTGTATTA,0.244 ± 0.061
19,GTTTGAGA,-0.0465 ± 0.092
20,GATACAAC,0.0906 ± 0.034
21,CACGCGTC,0.2 ± 0.0088
22,CAATTGGA,0.105 ± 0.079
23,CCATAGTA,0.161 ± 0.049
24,ATTTTTAC,0.127 ± 0.05
25,TATGCAAA,0.0419 ± 0.0014

row,Sequence,PBM 8-mer E-score
1,CCCGCCCA,0.4 ± 0.012
2,CCTTCACG,-0.013 ± 0.075
3,AACGTATA,0.251 ± 0.032
4,CCGCTGTA,-0.00727 ± 0.018
5,GCATATGA,0.174 ± 0.045
6,ACTACGTC,0.0847 ± 0.0011
7,ATTACAGC,0.0657 ± 0.05
8,ATTTGTTA,0.187 ± 0.0095
9,ATAAACGA,0.233 ± 0.029
10,CTCAGGTA,-0.158 ± 0.024
11,AAGTTGAA,0.0152 ± 0.0042
12,GACATAGA,-0.0561 ± 0.027
13,AATTATTA,0.18 ± 0.032
14,GGAATTAA,0.166 ± 0.031
15,CACGTGTC,0.366 ± 0.032
16,GTAAAGTA,0.262 ± 0.032
17,CCCTACGA,0.232 ± 0.0033
18,CTAATTAA,0.0454 ± 0.045
19,ACTGAGAA,-0.135 ± 0.097
20,AGAAGATG,-0.0449 ± 0.09
21,CAAATATA,0.151 ± 0.0063
22,CGATCAGA,-0.199 ± 0.015
23,GTGTTAAC,-0.018 ± 0.016
24,AAAACTAA,0.132 ± 0.019
25,CCCACTAA,0.177 ± 0.014

row,Sequence,PBM 8-mer E-score
1,ACCCCGCC,0.318 ± 0.056
2,AGCGTCGG,-0.117 ± 0.08
3,CACACTTA,0.15 ± 0.045
4,CATGCATA,0.177 ± 0.0083
5,CGGTATTC,-0.204 ± 0.072
6,ATAGGGAA,0.0733 ± 0.043
7,CATGTACA,0.125 ± 0.1
8,TCCTGGCA,-0.0907 ± 0.03
9,GCTGTATA,0.218 ± 0.05
10,AATATATA,0.162 ± 0.015
11,CACCGAGG,-0.221 ± 0.014
12,CAACTCAG,-0.162 ± 0.038
13,AGGAATGA,0.00801 ± 0.012
14,ACATGTTG,0.289 ± 0.023
15,ACGTTTAG,0.0678 ± 0.079
16,ACCTCCGG,-0.194 ± 0.037
17,ACGTGGCA,0.114 ± 0.049
18,ATCCCCAT,0.118 ± 0.011
19,GAAATGGC,0.0246 ± 0.0079
20,CAAATACA,0.23 ± 0.0088
21,AGCGATCA,-0.298 ± 0.021
22,GATGGACC,-0.139 ± 0.026
23,GGAAATTA,0.304 ± 0.016
24,CGCTGACA,-0.122 ± 0.0063
25,TCTTTCAA,0.0646 ± 0.0097

row,Sequence,PBM 8-mer E-score
1,TAAACTAA,0.233 ± 0.028
2,GTGCACAC,-0.0164 ± 0.1
3,CTTGCTGA,-0.0397 ± 0.039
4,CATGAGCG,-0.0614 ± 0.0046
5,CACAAGTC,-0.0773 ± 0.025
6,TCACCCCA,0.368 ± 0.011
7,CTGTCTCC,-0.098 ± 0.04
8,AAACCTAT,-0.107 ± 0.033
9,CAGTTCAG,0.0182 ± 0.11
10,ACAAAACC,0.13 ± 0.14
11,TGGTATAA,0.239 ± 0.0046
12,AATCCCCG,0.0673 ± 0.076
13,CCCCACCC,0.282 ± 0.076
14,ACTAAGGC,0.00844 ± 0.07
15,AATCTAGA,-0.047 ± 0.028
16,AATCCCAT,0.185 ± 0.057
17,ACGTACGC,0.0419 ± 0.012
18,AGAAATAT,0.0844 ± 0.12
19,CGTGTTCC,-0.101 ± 0.093
20,GAGGACGA,-0.0985 ± 0.014
21,ATATTATC,0.112 ± 0.0097
22,GATCCCCA,0.153 ± 0.12
23,ATGGGGCG,0.305 ± 0.011
24,GAACGATA,0.0756 ± 0.039
25,GTGATTAA,0.234 ± 0.019

row,Sequence,PBM 8-mer E-score
1,TCACGTAA,-0.031 ± 0.021
2,ACCCCAGA,0.156 ± 0.044
3,ACAGTCAC,0.0067 ± 0.018
4,ACACCTCA,0.0903 ± 0.038
5,ATGTAACA,0.242 ± 0.031
6,AAAACGAG,-0.00059 ± 0.034
7,AACAAGTC,0.232 ± 0.0046
8,CTCAATTA,0.0698 ± 0.043
9,ATCATTAA,0.0944 ± 0.13
10,ATCCCCAG,0.0369 ± 0.07
11,AACTTGGG,0.304 ± 0.015
12,GAAAGCAA,0.0699 ± 0.014
13,CACATAAA,0.0814 ± 0.0052
14,CGTAATTA,0.202 ± 0.046
15,CGAAACAA,0.0409 ± 0.023
16,AGCATTGG,-0.0228 ± 0.0039
17,AGTGACTG,-0.0977 ± 0.053
18,GGCCACAA,-0.0539 ± 0.0061
19,AAGGGTTG,0.0938 ± 0.044
20,CCGAATTA,-0.0865 ± 0.076
21,AAAAGCTA,0.236 ± 0.025
22,CCGGCCCC,-0.0874 ± 0.098
